Records with an inconclusive call do not appear. Activity calls are given as the source filed them. Rule for the calls: active = hit-call score of the fitted dose curve at least 0.9, where 1 is the maximum; inconclusive = response in the unintended direction; inactive = score below 0.9.
Target: Cellular tumor antigen p53 (Homo sapiens) (UniProt P04637)
Assay: TOX21_p53_BLA_p4_ratio: Tox21 HCT-116 p53 Agonism Beta-lactamase Assay, Ratio, Phase 4 (AID 2283601)
Excerpt: TOX21_p53_BLA_p4 is a cell-based, single-readout assay that uses HCT116, a human intestinal cell line, […] in a 1536-well plate.TOX21_p53_BLA_p4_ratio is an assay readout measuring reporter gene via receptor activity and designed using inducible reporter (beta lactamase induction) detected with GAL4 b-lactamase reporter gene. The signal is derived from the ratio of cleaved (ch2) to uncleaved (ch1)reporter gene substrate used as the measure of target activity.Data from the assay component TOX21_p53_BLA_p4_ratio was analyzed into 1 assay endpoint. This assay endpoint, TOX21_p53_BLA_p4_ratio, was analyzed in the positive analysis fitting direction relative to DMSO as the negative control and baseline of activity. Using a type of inducible reporter, gain-of-signal activity can be used to understand changes in the reporter gene as they relate to the gene TP53. Furthermore, this assay endpoint can be referred to as a primary readout, because this assay has produced multiple assay endpoints where this ratio serves a reporter gene function to understand target activity. To generalize the intended target to other relatable targets, this assay endpoint is annotated to the DNA binding intended target family, where the subfamily is tumor suppressor.
Thawing Method: Place 14 mL of pre-warmed thaw medium into a 15 mL of conical tub. Remove the vial of cells to be thawed from liquid nitrogen and thaw rapidly by placing at 37C in a water bath with gentle agitation for 1-2 minutes. Decontaminate the vial by wiping with 70% ethanol before opening in a biological safety cabinet. Transfer the vial contents drop-wise into 14 mL of thaw medium in a sterile 15-mL conical tub. Centrifuge cells at 900 rpm for 4 minutes and resuspend in thaw medium. Transfer contents to the T75 tissue culture flask containing Thaw Medium and place flask in a humidified 37C/5% CO2 incubator. Switch to growth medium at first passage.Propagation Method: Aspirate medium, rinse once in DPBS, add 0.25% Trypsin/EDTA and swirl to coat the cell evenly. Add an equal volume of Growth Medium to inactivate Trypsin after 2-3 minutes incubation at 37C. Centrifuge cells at 900 rpm for 4 minutes and resuspend in growth medium. Cell should be passage or fed at least twice a week.Assay Protocol: Harvest cells from culture in growth medium and resuspend in assay medium. 2.2 Dispense 4000 cells/5 uL/well into 1536-well black/clear bottom plates using a Multidrop dispenser. After the cells were incubated at 37C for 5 hours, 23 nL of compounds dissolved in DMSO were transferred to the assay plate by a PinTool resulting in a 217-fold dilution. Incubate the plates for 16 hours at 37C, 5% CO2. Add 1 uL of 6X LiveBLAzer FRET B/G (CCF4-AM) Substrate Mixture to each well using a BioRAPTR dispenser and incubate the plates at room temperature for 2 hours. Measure fluorescence intensity at 460 and 530 nm emission and 405 nm excitation by an Envision detector. Data is expressed as the ratio of 460nm/530nm emissions. Add 4 uL of Cell-titer Glo to each well using BioRAPTR and incubate the plates at room temperature for 2 hours. Measure fluorescence intensity by a VewLux plate reader.

Cellular tumor antigen p53 (Homo sapiens), sequence (P04637 whole entry, looked up): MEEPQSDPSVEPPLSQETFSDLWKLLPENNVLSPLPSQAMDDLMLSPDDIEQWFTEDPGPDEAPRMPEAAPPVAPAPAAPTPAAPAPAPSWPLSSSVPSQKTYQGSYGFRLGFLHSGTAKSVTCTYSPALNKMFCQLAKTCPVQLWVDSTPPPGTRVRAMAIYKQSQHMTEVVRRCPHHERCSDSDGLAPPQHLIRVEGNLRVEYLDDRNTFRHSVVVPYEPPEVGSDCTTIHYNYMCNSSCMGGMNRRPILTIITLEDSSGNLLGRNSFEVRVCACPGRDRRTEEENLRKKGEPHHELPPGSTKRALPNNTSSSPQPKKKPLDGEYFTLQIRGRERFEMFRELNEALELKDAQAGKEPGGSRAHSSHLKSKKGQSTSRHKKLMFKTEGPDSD

SMILES	outcome	AC50
CN1[C@@H]2CC[C@H]1CC(OC(=O)c1c[nH]c3ccccc13)C2 (stereo not given in full)	inactive	
Cc1ccc(C(=O)c2ccc(CC(=O)O)n2C)cc1	inactive	
Nc1ccccc1S(=O)(=O)O	inactive	
O=C(CS(=O)Cc1ccco1)NC/C=C\COc1cc(CN2CCCCC2)ccn1 (stereo not given)	inactive	
CCn1ccnc1CC1COc2ccccc2O1 (stereo not given)	inactive	
CN(C)CC/C=C1\c2ccccc2COc2ccccc21	inactive	
O=C1NC(=O)[C@H]2[C@@H]1[C@@H]1C=C[C@H]2C1	inactive	
Clc1ccc2nsnc2c1NC1=NCCN1	inactive	
[K+]	inactive	
COc1ccc(CCC(=O)c2c(O)cc(O[C@@H]3O[C@H](CO)[C@@H](O)[C@H](O)[C@H]3O[C@@H]3O[C@@H](C)[C@H](O)[C@@H](O)[C@H]3O)cc2O)cc1O	inactive	
C=Cc1ccccn1	inactive	
CCc1ccc(C(=O)C(C)CN2CCCCC2)cc1 (stereo not given)	inactive	
Cc1cccc(O)c1N	inactive	
COc1cc(Nc2c(C#N)cnc3cc(OCCCN4CCN(C)CC4)c(OC)cc23)c(Cl)cc1Cl		7.74 µM (active)
CC(C)(C)NSc1nc2ccccc2s1	inactive	
CN(CC(=O)N1CCOCC1)Cc1c(Cl)cccc1NC(=O)c1ccccc1	inactive	
Cc1cccc(C)c1OCC(C)N (stereo not given)	inactive	
O=C(O)CNC(=O)c1ccc(CO)o1	inactive	
Cc1cc([N+](=O)[O-])ccc1N	inactive	
CS(=O)(=O)CCNCc1ccc(-c2ccc3ncnc(Nc4ccc(OCc5cccc(F)c5)c(Cl)c4)c3c2)o1	inactive	

SMILES	outcome	AC50
CCN(CCO)CCCC(C)Nc1ccnc2cc(Cl)ccc12 (stereo not given)	inactive	
COc1ccc(C2CNC(=O)C2)cc1OC1CCCC1 (stereo not given)	inactive	
C[Si](Cl)(c1ccccc1)c1ccccc1	inactive	
O=C(NCCCN1CCOCC1)c1ccc(Cl)cc1	inactive	
Cc1ccc(S(=O)(=O)NC(=O)NC2CCCC2)cc1	inactive	
Cc1ccc(N)cc1[N+](=O)[O-]	inactive	
CC/C=C(\C(=O)N[C@@H]1C(=O)N2C(C(=O)OCOC(=O)C(C)(C)C)=C(COC(N)=O)CS[C@H]12)c1csc(N)n1	inactive	
NC(Cc1ccccc1)C(=O)O (stereo not given)	inactive	
Nc1nc(N)nc(-c2cc(Cl)ccc2Cl)n1	inactive	
CC1(C)S[C@@H]2[C@H](NC(=O)[C@@H](NC(=O)N3CCNC3=O)c3ccccc3)C(=O)N2[C@H]1C(=O)O	inactive	
CC(Oc1ccccc1)C(=O)N[C@@H]1C(=O)N2[C@@H]1SC(C)(C)[C@@H]2C(=O)O (stereo not given in full)	inactive	
CC(C)CCC[C@@H](C)[C@H]1CC(=O)C2=C3CC[C@H]4C[C@@H](O)CC[C@]4(C)[C@H]3CC[C@@]21C	inactive	
CCOC(=O)[C@H](CCc1ccccc1)N[C@@H](C)C(=O)N1CC2(C[C@H]1C(=O)O)SCCS2	inactive	
CCCCCC(N)=O	inactive	
O=C(Cn1c(=O)sc2ccc(Cl)cc21)N1CCN(CCO)CC1	inactive	
CCOc1cc(NC(C)=O)ccc1C(=O)OC	inactive	
CCCCNc1c(C(=O)OCC)c(C)nc2c1cnn2CC	inactive	
CCO/C([O-])=N/c1c[n+](N2CCOCC2)no1	inactive	
CNC1(C)C2CCC(C2)C1(C)C (stereo not given)	inactive	
CN1CCN(c2c(F)cc3c(=O)c(C(=O)O)cn4c3c2SCC4)CC1	inactive	

From PubChem BioAssay (EPA / NIEHS)
